Experiment [1] in a line: qHTS assay to test for compound auto fluorescence at 535 nm (green) in HEK293 cells (AID 720680). Background: Quantitative high-throughput screening tests each substance at several concentrations.
Experiment [2] can be described thus: qHTS assay to test for compound auto fluorescence at 460 nm (blue) in HEK293 cell free culture (AID 720681). The method, boiled down:
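Compounds were added to cell-free DMEM with 10% FBS and fluorescence read directly. The blue channel used 405 nm excitation and 460 nm emission, with triamterene as the reference fluorophore.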

Experiment [3] can be described thus: qHTS assay to test for compound auto fluorescence at 535 nm (green) in HEK293 cell free culture (AID 720682). An outline of the steps:
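Steps: dispense DMEM/10% FBS into empty wells; pin in compound or DMSO; measure fluorescence at 485/535 nm. Values are fluorescein equivalents.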

Experiment [4] can be described thus: qHTS assay to test for compound auto fluorescence at 590 nm (red) in HEK293 cell free culture (AID 720683). An outline of the steps: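 Cell-free wells of DMEM with 10% FBS received compound, and intrinsic fluorescence was read at excitation/emission 540/590 nm. Values expressed as equivalence to Rose Bengal sodium.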
Experiment [5] in a line: qHTS assay to test for compound auto fluorescence at 590 nm (red) in HepG2 cell free culture (AID 720684). The method, boiled down: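 Rose Bengal sodium served as the reference for red signal. Test compounds were dispensed into serum-containing MEM (10% FBS) without cells, and plates were read at 540/590 nm.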
Experiment [6] in a line: qHTS assay to test for compound auto fluorescence at 460 nm (blue) in HepG2 cell free culture (AID 720685). The method, boiled down: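 Cell-free plates of MEM plus 10% FBS received 23 nL compound or DMSO vehicle; blue-channel (405/460 nm) intensity scored against triamterene as reference fluorophore.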
The nature of experiment [7]: qHTS assay to test for compound auto fluorescence at 460 nm (blue) in HepG2 cells (AID 720687). The method, boiled down:
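HepG2 cells in MEM with 10% FBS, attached overnight at 37 C, were exposed to compound or DMSO for 1 hr at 37 C, 5% CO2. Blue fluorescence was read at 405/460 nm, with triamterene as reference fluorophore.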

The target in experiment [8] is Glucocorticoid receptor (Homo sapiens) (UniProt P04150). As to the kind of experiment: qHTS assay to identify small molecule agonists of the glucocorticoid receptor (GR) signaling pathway (AID 720691; active = well fitted activation curve with a large enough effect in the signal ratio in the repeat runs, not every such curve was filed as active; the % refers to the signal ratio; note: potency is the fitted concentration of half-maximal effect). As to conditions: GR-bla HeLa, beta-lactamase reporter ratio, 18 h; activation: at 62.4 µM (top of the series). An outline of the steps: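 Measures GR pathway activation through a GRE-beta-lactamase reporter stably integrated in HeLa cells, with 18 h compound treatment at 37 C and fluorescence detection using a FRET substrate.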
Sequence of Glucocorticoid receptor (Homo sapiens) (P04150 whole entry, looked up): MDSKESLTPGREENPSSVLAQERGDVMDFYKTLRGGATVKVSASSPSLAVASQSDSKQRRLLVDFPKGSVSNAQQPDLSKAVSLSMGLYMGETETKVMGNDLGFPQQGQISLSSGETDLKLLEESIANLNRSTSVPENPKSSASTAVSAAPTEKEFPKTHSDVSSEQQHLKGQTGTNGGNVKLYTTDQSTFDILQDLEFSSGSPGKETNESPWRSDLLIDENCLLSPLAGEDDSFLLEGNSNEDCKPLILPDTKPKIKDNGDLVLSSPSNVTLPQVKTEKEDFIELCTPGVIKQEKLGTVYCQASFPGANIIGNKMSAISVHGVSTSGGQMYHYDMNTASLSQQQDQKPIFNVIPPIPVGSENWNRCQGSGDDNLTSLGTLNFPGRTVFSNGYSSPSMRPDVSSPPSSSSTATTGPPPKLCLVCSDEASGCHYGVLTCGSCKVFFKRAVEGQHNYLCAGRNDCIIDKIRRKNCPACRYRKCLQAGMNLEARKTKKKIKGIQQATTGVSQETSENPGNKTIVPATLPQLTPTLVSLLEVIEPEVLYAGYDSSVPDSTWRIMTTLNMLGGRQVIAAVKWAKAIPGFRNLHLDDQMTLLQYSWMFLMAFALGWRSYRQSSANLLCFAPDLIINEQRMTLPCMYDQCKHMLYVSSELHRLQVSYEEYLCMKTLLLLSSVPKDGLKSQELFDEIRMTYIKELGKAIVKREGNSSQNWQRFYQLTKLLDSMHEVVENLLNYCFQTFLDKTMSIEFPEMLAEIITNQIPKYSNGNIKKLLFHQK

For experiment [9] the target is unchanged. Briefly: qHTS assay to identify small molecule antagonists of the glucocorticoid receptor (GR) signaling pathway (AID 720692; active = well fitted inhibition curve with a large enough effect in the signal ratio in the repeat runs, not every such curve was filed as active; the % refers to the signal ratio). The method, boiled down: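 Tox21 10K library screened in concentration-response for blockade of dexamethasone (5 nM final)-induced GRE-bla reporter activity in HeLa cells; 18 h treatment, fluorescence read.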
A short description of experiment [10]: qHTS assay to identify small molecule antagonists of the glucocorticoid receptor (GR) signaling pathway - cell viability counter screen (AID 720693). Note: nearly all actives have a fitted effect of over 55% in size.
Experiment [11] in a line: qHTS assay for identifying genotoxic compounds that show differential cytotoxicity against isogenic chicken DT40 cell lines with known DNA damage response pathways - wild type cell line (AID 743012). Note: nearly all actives have a fitted effect of over 60% in size. An outline of the steps: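 Endpoint: CellTiter-Glo luminescence, 30 min RT. Cells: wild type DT40, 300/well. Exposure: compounds in DMSO, 40 h, 37 C/5% CO2, after ~0.5 h pre-incubation.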

Experiment [12] is described as follows: qHTS assay for identifying genotoxic compounds that show differential cytotoxicity against isogenic chicken DT40 cell lines with known DNA damage response pathways - Rev3 mutant cell line (AID 743014). Note: nearly all actives have a fitted effect of over 55% in size. Note: potency is the fitted concentration of half-maximal effect.
Experiment [13] can be described thus: qHTS assay for identifying genotoxic compounds that show differential cytotoxicity against isogenic chicken DT40 cell lines with known DNA damage response pathways - Rad54/Ku70 mutant cell line (AID 743015). Note: nearly all actives have a fitted effect of over 60% in size. Note: potency is the fitted concentration of half-maximal effect.
A short description of experiment [14]: qHTS assay to identify small molecule antagonists of the androgen receptor (AR) signaling pathway - cell viability counter screen (AID 743033; note: nearly all actives have a fitted effect of over 45% in size).
Experiment [15] is described as follows: qHTS assay to identify small molecule antagonists of the androgen receptor (AR) signaling pathway using the MDA cell line - cell viability counter screen (AID 743041; note: nearly all actives have a fitted effect of over 45% in size). The method, boiled down:
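Cytotoxicity counter screen: MDA-kb2 AR-luc cells, compound + R1881, 16 h, 37C, 0% CO2; CellTiter-Fluor added at 15.5 h, fluorescence read after 30 min.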

A short description of experiment [16]: qHTS assay to test for compound auto fluorescence at 535 nm (green) in HepG2 cell free culture (AID 720686).
Experiment [17] addresses Androgen receptor (Homo sapiens) (UniProt P10275). As to the kind of experiment: qHTS assay to identify small molecule antagonists of the androgen receptor (AR) signaling pathway (AID 743035; active = well fitted inhibition curve with a large enough effect in the signal ratio in the repeat runs, not every such curve was filed as active; the % refers to the signal ratio). An outline of the steps: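 R1881 agonist challenge of a HEK293 UAS-beta-lactamase AR reporter line in the presence of compound (16 h, 37C); signal taken as FRET fluorescence after 2 h with LiveBLAzer B/G substrate at room temperature.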

Experiment [18] shares this target. Briefly: qHTS assay to identify small molecule agonists of the androgen receptor (AR) signaling pathway (AID 743036; active = well fitted activation curve with a large enough effect in the signal ratio in the repeat runs, with a control signal flat, not every such curve was filed as active; the % refers to the signal ratio). The method, boiled down:
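Reporter line: GeneBLAzer AR-UAS-bla-GripTite (HEK293). Steps: plate cells, 4 h rest, add compounds, 16 h at 37C, add LiveBLAzer B/G substrate, 2 h at RT, read fluorescence.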

Experiment [19] shares this target. Briefly: qHTS assay to identify small molecule agonists of the androgen receptor (AR) signaling pathway using the MDA cell line (AID 743040; note: nearly all actives have a fitted effect of over 20% in size). An outline of the steps:
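Luciferase read-out, ONE-Glo, 30 min RT. Cells: MDA-kb2 AR-luc, MMTV promoter with AR and GR response elements. Compound exposure 16 h, 37C, 0% CO2, after 5 h pre-incubation. qHTS agonist mode.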

The target is the same in experiment [20]. Briefly: qHTS assay to identify small molecule antagonists of the androgen receptor (AR) signaling pathway using the MDA cell line (AID 743042; note: nearly all actives have a fitted effect of over 55% in size). An outline of the steps:
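MDA-kb2 breast carcinoma cells carrying MMTV-luciferase (AR/GR responsive) were co-treated with compounds and the agonist R1881 for 16 h at 37C. Inhibition read as ONE-Glo luminescence; CellTiter-Fluor fluorescence measured in parallel for cytotoxicity.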

Records with an inconclusive call do not appear. Calls of active or inactive are those of the source. Unless noted, calls come from the whole dose curve; as a rule, active = well fitted curve in the direction sought with a large enough effect in the repeat runs; inconclusive = weak or mixed curves; inactive = no such curve, though single readings can be large; an effect the other way counts as inactive or inconclusive.

Sequence of Androgen receptor (Homo sapiens) (P10275 whole entry, looked up): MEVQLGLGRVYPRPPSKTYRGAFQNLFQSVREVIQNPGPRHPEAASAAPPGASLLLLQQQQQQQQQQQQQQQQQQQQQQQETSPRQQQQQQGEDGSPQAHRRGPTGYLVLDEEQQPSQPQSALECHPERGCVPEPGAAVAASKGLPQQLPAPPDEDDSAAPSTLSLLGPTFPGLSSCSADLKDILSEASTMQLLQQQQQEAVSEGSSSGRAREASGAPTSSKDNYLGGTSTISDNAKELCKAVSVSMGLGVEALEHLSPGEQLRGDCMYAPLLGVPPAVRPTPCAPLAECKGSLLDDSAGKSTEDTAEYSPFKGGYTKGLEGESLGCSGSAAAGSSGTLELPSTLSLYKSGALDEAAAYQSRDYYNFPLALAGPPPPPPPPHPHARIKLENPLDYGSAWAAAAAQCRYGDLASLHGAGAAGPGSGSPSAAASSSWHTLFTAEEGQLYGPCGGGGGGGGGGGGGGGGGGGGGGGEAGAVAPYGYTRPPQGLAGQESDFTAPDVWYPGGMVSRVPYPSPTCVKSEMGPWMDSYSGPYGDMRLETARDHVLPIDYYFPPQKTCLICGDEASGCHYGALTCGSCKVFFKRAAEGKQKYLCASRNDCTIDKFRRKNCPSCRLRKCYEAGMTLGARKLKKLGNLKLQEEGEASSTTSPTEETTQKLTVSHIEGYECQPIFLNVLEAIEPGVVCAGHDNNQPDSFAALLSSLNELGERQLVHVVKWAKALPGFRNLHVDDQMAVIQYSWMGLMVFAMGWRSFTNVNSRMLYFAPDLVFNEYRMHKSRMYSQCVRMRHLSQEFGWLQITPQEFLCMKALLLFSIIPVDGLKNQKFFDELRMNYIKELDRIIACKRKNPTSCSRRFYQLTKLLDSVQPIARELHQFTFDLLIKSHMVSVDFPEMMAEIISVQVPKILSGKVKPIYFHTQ

Regarding `Nc1ncnc2c1ncn2CCOCP(=O)(O)O`, the Potency result in experiment [1], in [2], in experiment [3], in [4], in experiment [5] and in [8] was “inactive” each time. In addition, the Potency result in [9], in [10], in [11], in experiment [12], in experiment [13] and in experiment [14] was “inactive” each time. Further, in experiment [15], the Potency result was “inactive”. Besides, the molecule was classed as inactive in experiment [6] and in experiment [7].
For the molecule `CC(C)c1nc(N(C)S(C)(=O)=O)nc(-c2ccc(F)cc2)c1/C=C/C(O)CC(O)CC(=O)O` (stereo unspecified), the Potency result in experiment [1], in experiment [2], in experiment [3], in experiment [4], in experiment [5] and in experiment [16] was “inactive” throughout. In addition, the Potency result in experiment [8], in experiment [9], in experiment [10], in experiment [14] and in experiment [15] was “inactive” throughout. Besides, in experiment [6], the molecule was called inactive.
On to `O=C(O)c1cc(N=Nc2ccc(O)c(C(=O)O)c2)ccc1O`, for which the Potency entry in experiment [1], in [2], in [3], in experiment [4], in [5] and in [8] was “inactive” throughout. The Potency entry in experiment [9], in experiment [10], in experiment [13], in experiment [14], in experiment [17] and in experiment [18] was “inactive” each time. Besides, the Potency entry in experiment [19] and in [20] was “inactive” throughout. The molecule was classed as inactive in experiment [6] and in [7].
With `COc1ccc2c(=O)c(C)c(-c3ccccc3)oc2c1CN(C)C`, the Potency entry in experiment [1], in experiment [2], in [3], in experiment [4], in experiment [5] and in experiment [16] was “inactive” throughout. Besides, the Potency entry in experiment [8], in [10], in [12], in experiment [14], in [17] and in experiment [18] was “inactive” in each case. For the same molecule, the Potency result in experiment [19] and in experiment [20] was “inactive” in each case. The molecule was classed as inactive in experiment [6]. Further, in experiment [13], the Potency was 18.8 µM (active).
On to `CN[C@@H]1[C@@H](O)[C@@H](O[C@@H]2[C@@H](O)[C@H](O[C@H]3O[C@H](CN)[C@@H](O)[C@H](O)[C@H]3O)[C@@H](N)C[C@H]2NC(=O)C(O)CN)OC[C@]1(C)O` (stereo partly specified), for which the Potency result in experiment [1], in [2], in [3], in experiment [4], in experiment [5] and in experiment [16] was “inactive” in each case. In addition, the Potency entry in [10], in experiment [11], in [12], in experiment [13], in experiment [14] and in [15] was “inactive” in each case. In experiment [6], the molecule was classed as inactive. The Potency in [8] was 6.01 µM (active).
Consider `CC1(C)C(\C=C/C=C\C=C/C=C2/N(CCCCS(=O)(=O)O)c3ccc4ccccc4c3C2(C)C)=[N+](CCCCS(=O)(=O)[O-])c2ccc3ccccc3c21`, for which the Potency result in experiment [1], in experiment [2], in [3], in experiment [4], in [5] and in experiment [8] was “inactive” in each case. Besides, the Potency result in experiment [10], in experiment [14], in [17] and in [19] was “inactive” throughout. Also, the molecule was called inactive in [6] and in [7]. In addition, the Potency in experiment [12] is 26.6 µM (active); in [13], 29.8 µM (active).
As to `O=C(OCCO)c1ccccc1O`, the Potency result in experiment [1], in experiment [2], in experiment [3], in [4], in experiment [5] and in [16] was “inactive” throughout. The Potency result in experiment [8], in [9], in [10], in [12], in [13] and in experiment [14] was “inactive” in each case. Also, in [15], the Potency entry is “inactive”. Also, in experiment [6], the result was inactive.

Source of the values: PubChem BioAssay (Tox21).
